High-throughput results: PubChem, Center for Chemical Genomics, University of Michigan
The entries come from a sample that favours hits as a whole.
Dicer processing – inhibitors of human Dicer processing of pre-microRNA; cat-ELCCA pre-miR-21 Dicer processing, chemiluminescence; stronger effect = higher value; z-score at 25 µM; 6% of 47,000 active; in the data active = z-score above about 3, passing the limit was not always enough;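 note: plate controls were vehicle for no effect and no enzyme for full effect; higher signal means more uncleaved substrate so more Dicer inhibition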
* marks the source's active call; other numbers are inactive results.

SMILES | Dicer processing
CC(C)CCSc1nc(N2CCCC2)c2c(c1C#N)CC(C)(C)OC2 | 3.1*
Cc1cc2c3c(c1)c(O)cc(=O)n3CCC2 | -1.8
Cc1ccc(S(=O)(=O)Nc2ccnn2C)cc1 | -1.1
CSC(=CC(=O)c1ccc(Oc2ccc(Cl)cc2Cl)cc1)SC | 1.3
O=C(CSc1nnc2ccccn12)Nc1ccc(-c2nc3ccccc3s2)cc1 | 3.5*
CCOC(=O)/C(C#N)=C/NN(C)c1ccccc1[N+](=O)[O-] | -0.25
Nc1cccc(-c2nc3ccccc3o2)c1 | 0.17
CCCc1nnc(NC(=O)C(CC)Sc2nnc3c4ccccc4n(C)c3n2)s1 (configuration not stated) | 3.1*
COc1ccccc1-c1nnc(Sc2sccc2[N+](=O)[O-])n1-c1ccccc1 | -0.48
Cc1cccc(C)c1Nc1nc2c(C)cc(C)c(C)c2s1 | 4.2*
CNS(=O)(=O)c1cc(-c2nnc3c4ccccc4c(C)nn23)ccc1OC | 1.6
CCOCCNS(=O)(=O)c1cccc2c(N)cccc12 | -2.7
NC(=O)C1(N2CCCCC2)CCN(S(=O)(=O)c2ccc3c(c2)OCCCO3)CC1 | -3.8
Cc1cc(Oc2ccnc3cc(Cl)ccc23)ccc1Cl | 29*
COc1cccc(NC(=O)NCCN2CCN=C2C)c1 | -0.02
C=CCN1C(=O)C(O)(CC(=O)c2c(C)coc2C)c2ccccc21 (configuration not stated) | 0.39
CC1CCc2c(sc(NC(=O)Nc3ccc(Cl)cc3)c2C(N)=O)C1 (configuration not stated) | 1.6
CCCC(C(=O)O)N1C(=O)NC2NC(=O)NC21 (configuration not stated) | 3.4*
CCNC(=O)N(Cc1ccc(Cl)cc1)Cc1cccnc1 | 0.39
CCOC(=O)/C(C)=N/Nc1ccccc1 | -1
Cc1ccc(C(=O)/C=C/Nc2ccc(Cl)cc2)cc1 | 1.3
O=C(/C=C/C(=O)c1ccc(F)cc1)c1ccc(F)cc1 | 1.5
CSc1ccc(/C=C/c2noc(-c3ccccc3O)n2)cc1 | -1.9
Oc1ccc(Cc2nc3ccccc3[nH]2)cc1 | 0.44
Cc1cccc(C2N3CC4(C)CN2CC(C)(C3)C4)c1 (configuration not stated) | -0.26
SMILES | Dicer processing
COc1ccc(NC(=O)N2CCN(c3ncccn3)CC2)cc1 | -1.4
O=C(O)c1ccc2ccccc2c1-c1c(C(=O)O)ccc2ccccc12 | 1.1
Cc1ccc(-c2nc(/N=C/NOC(=O)c3ccc([N+](=O)[O-])cc3)sc2C)cc1Cl | 3.6*
CC1=C(C)CC2C(=O)N(c3ccccc3F)C(=O)C2C1 (configuration not stated) | 4.9*
CC(C)(C)c1cc2ncnc(NC3CCN(Cc4ccccc4)CC3)c2s1 | -0.14
COc1ccc(C2/C(=C(\O)c3ccccc3)C(=O)C(=O)N2CCCn2ccnc2)c(OC)c1 (configuration not stated) | -8.7
Cc1ccc(C)n1-c1ccc(N)cc1 | -4
COC(=O)c1sccc1Oc1ccc(C(F)(F)F)cc1NC(=O)c1cnn(-c2ccccc2)c1C(F)(F)F | -1.1
Cc1cc(C)nc(-n2ncc3c2CCCC3=O)n1 | -1.3
COc1ccc(C(=O)c2oc3ccc(OC)cc3c2N)cc1 | 4.2*
CC(C)c1ccc(C(=O)CC2(O)C(=O)N(C)c3ccccc32)cc1 (configuration not stated) | 1.7
COc1ccc(/C(O)=C2\C(=O)C(=O)N(Cc3cccnc3)C2c2ccc(OC)c(OC)c2)cc1 (configuration not stated) | -0.5
COCCCNC(=S)NNC(=O)c1ccc(C(F)(F)F)cc1 | -4.6
CCCn1c(NCc2ccccn2)nc2ccccc21 | 1.7
O=C1C2C(c3ccccc3)OC3(C(=O)c4ccccc4C3=O)C2C(=O)N1c1cccc(F)c1 (configuration not stated) | 1.1
COc1cc(OC)cc(C(=O)Nc2nc3c(s2)CCc2cc(OC)ccc2-3)c1 | 0.56
O=C(C1c2ccccc2Oc2ccccc21)N1CCN(c2ccc(F)cc2)CC1 | 2.5
C=CCc1cc(C(=O)N2CCCC2)ccc1O | 2
COc1cccc(C2C(C(=O)OCc3ccccc3)=C(C)NC3=C2C(=O)CC(C)(C)C3)c1OC (configuration not stated) | -0.01
COC(=O)C1=C(C)NC2=C(C(=O)CC(c3ccc(OC)cc3)C2)C1c1ccncc1 (configuration not stated) | 0.26
CC(C)(C)NC(=O)c1cc2ccccc2o1 | 4.2*
CCOC(=O)c1ccc(-n2c(C)c3c(OC)cccc(=O)c3c2C)cc1 | 3.8*
CC(=O)Nc1nc2ccc(NC(=O)c3sc4ccccc4c3Cl)cc2s1 | 0.3
O=C(NCc1ccc2c(c1)OCO2)C1CC(c2cccc(Br)c2)=NO1 (configuration not stated) | -0.75
CCCOC(=O)C1=C(C)NC2=C(C(=O)CC(c3cccs3)C2)C1c1ccc(F)cc1 (configuration not stated) | 2.8
SMILES | Dicer processing
NNC(=O)c1oc2nc(-c3ccc(Cl)cc3)cc(-c3ccccc3)c2c1N | -2.9
Cn1nc(-c2ccc(-c3ccn(C(=O)c4ccc(Cl)cc4)n3)s2)cc1C(F)(F)F | 0.46
c1ccc2c(CC3=NCCN3)cccc2c1 | 2.7
C=C1c2cc(C)c(C)cc2NC(=O)N1c1ccccc1 | 2.9
Cc1cc(-c2nn(C)c(=O)c3ccccc23)cc(C)c1OS(=O)(=O)c1ccccc1OC(F)(F)F | -1.5
O=C1c2oc3ccccc3c(=O)c2C(c2cccc(Oc3ccccc3)c2)N1c1ccccn1 (configuration not stated) | 4.3*
Cc1ccc(-n2cccc2)c(NC(=O)C(c2ccccc2)C2CCCC2)c1 (configuration not stated) | -1.6
CCOC(=O)c1ccc(N=C(N)SCc2ccccc2)cc1 | 2.2
CC(C)CNc1nc2c(c(=O)[nH]c(=O)n2C)n1C(C)C | 0.88
CCOC(=O)C1=C(C)N=C2SCCC(=O)N2C1c1ccc(F)cc1 (configuration not stated) | -1.8
CCOC(=O)c1cnc(NNS(=O)(=O)c2ccc(C#N)cc2)nc1C(F)(F)F | 0.61
C=C1SC(Nc2cc(OC)cc(OC)c2)=NC1(C)C | 15*
CCCOCCOC(=O)C1=C(C)NC2=C(C(=O)CC(C)(C)C2)C1c1ccccc1Cl (configuration not stated) | 0.63
CC(C)(C)c1cc(C(C)(C)C)n(C(=O)c2ccc(Cl)cc2)n1 | 0.49
Cc1cc(F)ccc1S(=O)(=O)N(C(=O)C(C)C)c1ccc2oc(=O)sc2c1 | 5*
CN1CCN(C2=Nc3cc(Cl)ccc3Nc3ccccc32)CC1 | 20
CS/C(=N\C(=O)OC(C)(C)C)NC(=O)OC(C)(C)C | -0.99
Cc1cc(Br)ccc1Nc1ncnc(-n2cccc2)n1 | -1.4
c1ccc(CN2CCC(Nc3ncnc4sc5c(c34)CCCC5)CC2)cc1 | -1
COCCOC(=O)C1=C(C)NC2=C(C(=O)CC(c3ccccc3)C2)C1c1cccc(OC)c1OC (configuration not stated) | 7.2*
